Screening data from PubChem BioAssay.
This is a sample that favours compounds with a hit; in the whole collection about 5.9% have one here.
KB-3-1 cytotox – kills parental KB-3-1 adenocarcinoma cells; KB-3-1 viability, CellTiter-Glo ATP luminescence, 72 h; Potency, µM (doses to about 46.1 µM), actives largely listed as cytotoxic; 1.4% of 400,000 active; further: on the % scale 0 is the no-effect control and ±100 the full control effect; nearly all actives have a fitted effect of over 60% in size
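72 h, 37 °C compound treatment of KB-3-1 parental cells; CellTiter-Glo added, 10 min, luminescence read. Data corrected against DMSO-only plates and normalized before curve fitting.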
S2 tox – reduces viability in counter-screen for ATXN expression inhibitors; S2 cells (HEK-293 line with an ATXN2-luciferase reporter) viability, CellTiter-Fluor protease fluorescence, 24 h; Potency, µM (titrated, usually from 56.7 µM), hits mostly cytotoxic; 0.49% of 400,000 active; further: nearly all actives have a fitted effect of over 40% in size
TGFb SMAD3 inh – blocks TGF-b signaling; HepG2 CAGA-GFP TGF-b/SMAD3 reporter, GFP fluorescence, 18 h; TGF-beta stimulated, 500 pg/mL final; Potency, µM (series often up to 46.1 µM), without a hit: at the top dose activity, negative = inhibition, most hits filed as inhibitors; 1.2% of 410,000 active; further: on the % scale 0 is the no-effect control and ±100 the full control effect; nearly all actives have a fitted effect of over 65% in size
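HEPG2 CAGA-GFP, 1000 cells/well; 2 h settle, 37 C; cpd via pin tool; TGF-b 500 pg/mL final; 18 h, 37 C; GFP imaging ex488/em500-530; %Activity normalised to -TGF-b and +DMSO controls; CRC fit, curve class.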
HepG2 viability – counter-screen for TGF-b inhibitors: cytotoxicity in HepG2 cells; AID 588856; HepG2 CAGA-GFP viability, ATP luminescence, 18 h; Potency, µM (titrated, usually from 46.1 µM), inactives show at the highest dose activity change, negative = cytotoxicity, most hits filed as cytotoxic; 0.76% of 410,000 active
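CellTiter-Glo luminescence gave cytotoxicity after 18 hours at 37 degrees C. The cells were HepG2 CAGA-GFP in 1% FBS DMEM, stimulated with 500 pg/mL TGF-beta after compound addition. %Activity was normalised to no-cell wells (complete cell-killing) and DMSO (no toxicity), and curves were fitted and classified.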
ATXN2 expr inh – inhibitors of ATXN2 expression. HEK-293 ATXN2-luciferase reporter, luminescence, 24 h. Potency, µM (highest dose often 57 µM), for the others: top-dose activity change, negative = inhibition, most hits filed as inhibitors. 0.72% of 360,000 active; further: on the % scale 0 is the no-effect control and ±100 the full control effect; nearly all actives have a fitted effect of over 55% in size
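qHTS (up to 57 uM final) was run with 24 h compound exposure of reporter cells at 37 °C. Each well was multiplexed: SteadyGlo luminescence measured ATXN2-luciferase expression after a fluorogenic Gly-Phe-AFC viability readout (25 uM final).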
KB-V1 MDR tox – kills drug-selected multidrug resistant KB-V1 cells. KB-V1 MDR cells viability, CellTiter-Glo, 72 h. Potency, µM (series often up to 46.1 µM), actives largely listed as cytotoxic. 3.4% of 400,000 active. AID 1347076; further: on the % scale 0 is the no-effect control and ±100 the full control effect; nearly all actives have a fitted effect of over 60% in size
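qHTS viability screen in drug-selected KB-V1 MDR cells: 72 h compound treatment at 37 degrees C, ATP luminescence end point.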
* = called active by the depositor; i = inactive; ? = inconclusive; . = not tested or not shown. The call rests on the fitted dose curve; in most records, active means well fitted curve in the direction sought with a large enough effect; inconclusive means small, poorly fitted or top-dose-only effect, or another doubt; inactive means no such curve, though single readings can be large; an effect the other way counts as inactive or inconclusive. Potency means the concentration at half of the fitted maximal effect.

SMILES | KB-3-1 cytotox | S2 tox | TGFb SMAD3 inh | HepG2 viability | ATXN2 expr inh | KB-V1 MDR tox
COc1ccc(NC(=O)c2cccnc2)c([N+](=O)[O-])c1 | 16µM* | ? | -21% | 0% | -21% | ?
CCc1ccc(NC(=O)Cn2c(=O)n(Cc3ccco3)c(=O)c3oc4ccccc4c32)cc1 | i | i | 0% | -3% | 0% | i
CCOC(=O)C(C)n1nc(C)c2sc3ccccc3c2c1=O (stereo not given) | i | i | -25% | -14% | -2% | 21µM*
COCCOC(=O)C1=C(C)N(Cc2ccccc2)C(=O)NC1c1ccc(OC)cc1 (stereo not given) | i | i | 12% | -71% | -23% | 13µM*
COc1cc(/C=N\Nc2nc3ccccc3[nH]2)cc(OC)c1OC | i | i | ? | -38% | 4% | 5.8µM*
Cc1ccccc1-c1noc(-c2ccccc2OCC(=O)Nc2ccccc2[N+](=O)[O-])n1 | i | i | -2% | -4% | -1% | i
COc1ccc(-c2cc3ccc(O)c(CN4CCC(C)CC4)c3oc2=O)cc1OC | i | . | -11% | 7% | 9% | i
Cc1ccc2c(CC(=O)Nc3ccc(S(=O)(=O)N4CCCCC4C)cc3)coc2c1 (stereo not given) | i | i | ? | -20% | -13% | i
CC1(C(=O)Nc2ccc3c(c2)OCCO3)CCN1C(=O)C1(c2ccc(Cl)cc2)CC1 (stereo not given) | i | i | 1% | -20% | -9% | i
COC(=O)C12OCC34C(CC5C(C)=C(O)C(=O)CC5(C)C3C(O)C1O)OC(=O)C(OC(=O)C=C(C)C)C24 (stereo not given) | 0.21µM* | ? | -54% | 0% | ? | 7.3µM*
O=C(c1ccc(Br)cc1)c1cc(-c2ccccn2)c(N2CCOCC2)s1 | i | i | 2% | 2% | -1% | 4.1µM*
Nc1ncnc2c1ncn2[C@@H]1O[C@H](C(=O)NS(=O)(=O)c2cccs2)[C@@H](O)[C@H]1O | i | i | 14% | -1% | -16% | i
O=C(Nc1cccc(NC(=O)c2cc([N+](=O)[O-])ccc2Cl)n1)c1cc([N+](=O)[O-])ccc1Cl | 18µM* | . | ? | -53% | . | 15µM*
CN(C)C(=O)CCC(=O)NCC1Cc2cccc(-c3ccccc3C(F)(F)F)c2O1 (stereo not given) | . | i | . | . | . | .
COc1ccc(C(=O)Cc2ccc(OC)c(OC)c2)c(OC)c1 | i | ? | -11% | -8% | 10% | 13µM*
Cc1ccc(NC(=O)c2ccccc2NS(=O)(=O)c2ccc(F)cc2)cc1S(=O)(=O)N1CCCCC1 | ? | i | ? | -39% | ? | ?
COc1ccc2nc(C)cc(N/N=C/c3ccccc3)c2c1 | i | . | ? | -100% | ? | 21µM*
Cc1ccc(C)c(N2CCN(C(=O)c3ccc4c(Cl)c5c(nc4c3)CCCC5)CC2)c1 | i | i | ? | -28% | 4% | i
C/C(=N\OCC(=O)Nn1c(C)nc2ccccc2c1=O)c1ccccc1 | i | i | ? | -3% | 3% | 16µM*
Nc1nc(NC(=O)c2ccccc2)nn1-c1ccccc1 | i | i | 25% | 3% | . | i
COCCn1c(C)cc(C(=O)CSc2cc(C)c3ccccc3n2)c1C | i | i | -2% | -29% | 20% | 2.3µM*
CCCCNC(=O)C1(C)CCCCN1CC(=O)c1ccc(OC)cc1 (stereo not given) | i | i | -3% | -5% | 2% | i
CC(C)Nc1nnc(SCC(=O)Nc2ccc3c(c2)C(=O)c2ccccc2C3=O)s1 | ? | i | 2% | 1% | -4% | 10µM*
N#Cc1ccc(-c2cccs2)nc1SCc1c(F)cccc1Cl | ? | ? | -24% | -42% | -15% | ?
O=C(/C=C/c1ccc(F)cc1)c1cc(Br)ccc1O | i | i | -20% | -32% | 18% | i
SMILES | KB-3-1 cytotox | S2 tox | TGFb SMAD3 inh | HepG2 viability | ATXN2 expr inh | KB-V1 MDR tox
O=C(CSc1nnc(-c2ccc(Cl)cc2)n1Cc1ccco1)Nc1ccc2c(c1)OCCO2 | i | ? | -2% | -2% | -20% | 4.1µM*
O=C(CSc1nc(=O)n(Cc2ccncc2)c2c1CCC2)Nc1ccccc1 | i | i | -8% | 1% | 1% | i
Cc1cccc(-c2cc(NC(=O)COc3ccccc3F)n(-c3ccccc3)n2)c1 | i | i | 13% | -10% | 3% | i
O=C(COc1ccc(-n2ccnc2)cc1)Nc1cccc(F)c1 | ? | ? | -28% | -13% | . | ?
N#Cc1cc2c(nc1SCc1ccncc1)CCC2 | i | i | 13µM* | -39% | 27% | i
Cc1cc(C)cc(NC(=O)Cc2c(C(=O)O)c(C)cn2C)c1 | i | ? | 29% | 3% | 1% | i
NC(=O)c1ncn([C@@H]2O[C@H](CO)[C@@H](O)[C@@H]2O)n1 | . | . | . | . | 44% | .
CCC(=O)Nc1cc(-c2nn(C)c(=O)c3ccccc23)ccc1N1CCOCC1 | i | i | 7% | -22% | 1% | i
CSc1nnc(NC(=O)c2nc(S(=O)(=O)Cc3ccccc3)ncc2Cl)s1 | 18µM* | . | ? | -157% | ? | ?
COc1cccc(C2C(=O)N(C3CCCCC3)CC(=O)N2CCc2ccc(OC)c(OC)c2)c1 (stereo not given) | . | . | 0% | -19% | . | .
Cc1ccc(S(=O)(=O)N2CCN(C(=O)CN3CCc4ccccc4C3)CC2)cc1 | i | i | -19% | -20% | -2% | 4.1µM*
CCOc1cc(CNc2ccc(N3CCOCC3)cc2)cc(Br)c1OCC | ? | i | 0% | -23% | -30% | ?
Cc1nc2ccccc2c(=O)n1CCc1ccccc1 | i | i | 9% | -24% | 14% | i
CN=C1SC(CC(=O)Nc2cccc(C(F)(F)F)c2)C(=O)N1C (stereo not given) | i | i | 0% | -19% | -28% | 15µM*
Nc1ccc(S(=O)(=O)N2CCc3ccccc32)cc1 | i | i | 19% | -1% | -14% | i
